Source: PubChem (National Center for Advancing Translational Sciences (NCATS))
IL-2 act: activators of IL-2. AID 652025. 360,000 compounds, 0.065% hits. activation, % (series mostly up to about 46 µM). IL-2 activation reporter assay, cell-based qHTS; stimulated with anti-CD3/CD4/CD28 beads; in transgenic mouse T cells; in the data active = activation above about 50%; inconclusive = mostly about 30% to 49%; also: 0% is about no effect
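Unstimulated transgenic mouse T cells, 750 per well, received compound and, after 60 minutes, anti-CD3/anti-CD4 bead plus anti-CD28 stimulation. EGFP and DsRed were quantified after 18 hours.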
Integrin act MD: activates integrin-mediated alleviation for muscular dystrophy; Potency, µM (top dose mostly 38.3 µM), for inactives: at the highest dose activation, usual class: activators; 350,000 compounds, 0.064% hits; AID 624291; alpha7betagal myoblasts, beta-gal FDG fluorescence, 48 h;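 also: potency is read from the fitted curve at half-maximal effect; 100% = response of the positive control SU9516; nearly all actives have a fitted effect of over 60% in size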
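Alpha7betagal+/- myoblasts (passage 13) were plated 16-24 hr, then exposed to compounds (1:260 dilution of DMSO stock) for 48 hours at 37C. After MPER lysis, β-galactosidase reporter activity was read as FDG fluorescence (ex 480/em 540) after 30 minutes.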
ALOX12 inh: ALOX12 (human) lipoxygenase inhibition. P18054. purified 12hLO, xylenol orange hydroperoxide absorbance. Potency, µM (titrated, usually from 108 µM), for the others: top-dose activity change, negative = inhibition, hits mostly inhibitors. 580,000 compounds, 1.1% hits; also: potency is read from the fitted curve at half-maximal effect; % is scaled to controls: 0 for no effect and ±100 for the full control effect
Target sequence (P18054 whole entry, looked up): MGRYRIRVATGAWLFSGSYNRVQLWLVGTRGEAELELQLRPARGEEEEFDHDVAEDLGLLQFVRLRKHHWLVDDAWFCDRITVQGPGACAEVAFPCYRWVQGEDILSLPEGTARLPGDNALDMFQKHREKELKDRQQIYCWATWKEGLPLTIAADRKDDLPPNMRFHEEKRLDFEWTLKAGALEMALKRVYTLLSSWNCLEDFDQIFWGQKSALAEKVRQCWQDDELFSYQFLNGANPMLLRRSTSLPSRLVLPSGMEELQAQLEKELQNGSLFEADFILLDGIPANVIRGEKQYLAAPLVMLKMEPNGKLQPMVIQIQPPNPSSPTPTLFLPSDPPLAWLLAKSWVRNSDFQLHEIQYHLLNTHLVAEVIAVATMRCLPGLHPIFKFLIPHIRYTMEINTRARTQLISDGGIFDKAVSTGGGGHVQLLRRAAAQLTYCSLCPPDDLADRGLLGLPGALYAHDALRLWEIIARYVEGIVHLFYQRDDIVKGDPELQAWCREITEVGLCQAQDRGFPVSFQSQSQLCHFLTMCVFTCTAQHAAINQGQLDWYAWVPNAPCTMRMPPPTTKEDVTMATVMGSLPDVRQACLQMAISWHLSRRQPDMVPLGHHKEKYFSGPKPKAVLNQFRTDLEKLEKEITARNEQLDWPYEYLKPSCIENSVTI
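Purified human 12hLO at 150 nM in 25 mM Hepes, 0.01% Triton X-100, pH 7.0, preincubated 15 min at room temperature with compound. Reaction started with 40 uM arachidonic acid, 30 min at room temperature. Hydroperoxide measured by Fe-xylenol orange, 573/405 nm absorbance ratio.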
Nrf2 activator: Nrf2 pathway activation. AREc32 ARE-luciferase reporter (MCF7-derived line), luminescence, 24 h. Potency, µM (series often up to 46.1 µM), without a hit: top-dose activation, usual class: activators. 410,000 compounds, 0.31% hits. AID 624171; also: potency is read from the fitted curve at half-maximal effect; % of control where 0% means no effect; nearly all actives have a fitted effect of over 65% in size
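Luciferase luminescence (Steady-Glo, 30 min at room temperature) served as the read-out of ARE activation in AREc32 cells treated with compounds for 24 hr at 37 deg C.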
uPA surface inh: inhibitors of cell surface uPA generation; 330,000 compounds, 0.31% hits; Potency, µM (doses to about 38.3 µM), without a hit: at the top dose activity change, negative = inhibition, most hits filed as inhibitors; cell surface uPA generation assay, qHTS; AID 540303; active = well fitted inhibition curve with a large enough effect; inconclusive = small, poorly fitted or top-dose-only effect; inactive = no such curve, though single readings can be large or run the other way; tested in mouse RAW 264.7 cells; also: potency is read from the fitted curve at half-maximal effect; % is scaled to controls: 0 for no effect and ±100 for the full control effect; nearly all actives have a fitted effect of over 55% in size
* marks the source's active call; other numbers are inactive results; ? = inconclusive; . = not tested or not shown; ! = not confirmed by another sample; [ ] = dose if it differs, or a comment. A selection: hits, their analogues and other compounds. The true share with any hit is near 1.5%. Unless noted, calls follow the shape of the dose curve; as a rule, active = well fitted curve in the direction sought with a large enough effect; inconclusive = small, poorly fitted or top-dose-only effect, or another doubt; inactive = no such curve, though single readings can be large; an effect the other way counts as inactive or inconclusive.

SMILES	IL-2 act	Integrin act MD	ALOX12 inh	Nrf2 activator	uPA surface inh
CNC(=S)N/N=C(\C)c1ccc(Cl)c(Cl)c1	-3	7%	40µM*	8%	-6%
CCc1oc2ccccc2c1C(=O)c1cc(Br)c(O)c(Br)c1	0	.	45µM*!	1%	-12%
O=C(OCC1C(COC(=O)c2ccncc2)C1(Cl)Cl)c1ccncc1 (configuration not stated)	.	.	-16%	.	.
C=CCNc1nc(C(=O)OC(C)C(=O)Nc2ccc(N3CCOCC3)cc2)cs1 (configuration not stated)	.	.	7%	.	.
O=C(NCCC1=CCCCC1)c1c(OCC2CC2)cc(=O)n2c1CCCCC2	.	.	-5%	.	.
Cc1nc2ccccc2n1-c1ccccc1	0	-16%	6%	0%	-2%
CCOC(=O)c1sc(N2C(=O)C(O)=C(C(=O)c3ccco3)C2c2ccc([N+](=O)[O-])cc2)nc1C (configuration not stated)	-3	-20%	28µM*	-1%	-3%
NC(=O)[C@H]1C[C@@H](O)[C@H](O)[C@H]2[C@@H]1SC(=Nc1ccc(Cl)cc1)N2CC1CCCCC1	.	.	28µM*	.	.
COc1ccc(-c2cccc(COc3cnc4c(ccn4CC(=O)O)c3)c2)c(C)c1	.	.	45µM*	.	.
CCOc1ccc(S(=O)(=O)N2CCOCC2)cc1NC(=O)CSCc1ccc(C)cc1	-1	-37%	21%	-1%	2.5µM*
O=C(O)CCCN1C(=O)/C(=C/C=C/c2ccco2)SC1=S	7	-33%	?	?	-2%
OC[C@@H]1O[C@H](CNCc2cccc(Cl)c2)[C@H](N2CCOCC2)[C@@H]1O	.	.	3%[176 µM]	.	.
CSc1ccccc1C(=O)Nc1ncn[nH]1	0	-40%	11µM*	-1%	28%
CC(C)CC(CNC(=O)c1n[nH]c(=O)c2ccccc12)N1CCOCC1 (configuration not stated)	.	.	-4%	.	.
COc1ccc(-c2ccnc3nc(C(C)C)nn23)cc1	.	.	-5%	.	.
O=S(=O)(Nc1cccc2cccnc12)c1cc(F)ccc1F	.	.	25%	.	.
O=C(Cc1cccs1)OCC(=O)c1ccccc1	.	.	40µM*	.	.
OCCN1CCN(c2nc(NCc3ccco3)c3ccccc3n2)CC1	-1	5%	?	0%	3%
Cc1noc(-c2cn(C3CCN(C(=O)c4ccccc4Cl)C3)nn2)n1 (configuration not stated)	.	.	19%	.	.
CC(C)N(C(=O)COC(=O)c1ccccc1C(=O)c1ccc(Cl)c([N+](=O)[O-])c1)C(C)C	-6	-36%	-2%	2.2µM*	.
CSc1ccc(/C=N/Nc2ccc(Cl)c(Cl)c2)cc1	.	.	2µM*	.	.
CN(C)/C=C/C(=O)c1ccc2noc(-c3cccc(F)c3)c2c1	0	14%	?	6%	-16%
NC(=O)NC(=O)COC(=O)c1cc(-c2ccco2)nc2ccccc12	.	.	14µM*	.	.
C[S+](=O)([O-])N1CC2(CCN(Cc3ccc(Cl)cc3)C2)Cc2ccccc21 (configuration not stated)	.	.	45µM*	.	.
Cc1ccc(Nc2cc(-c3ccccc3)nc(C)n2)cc1	.	.	3%	10%	.
SMILES	IL-2 act	Integrin act MD	ALOX12 inh	Nrf2 activator	uPA surface inh
Cn1c(-c2cccc(Br)c2)cnc1NCc1ccccc1O	-3	-17%	14µM*	2%	-3%
CCN(c1ccccc1)S(=O)(=O)c1ccc(N2CCN(c3ccc(OC)cc3)CC2)nc1	0	16%	19%	0%	-2%
O=[N+]([O-])c1cnc(Sc2ccncn2)s1	-1	-69%	-82%	?	2.8µM*
Cc1ccc2c(C)c(C(=O)Nc3nonc3-c3cccs3)oc2c1	.	.	27%	.	.
N#Cc1cc2c([nH]c1=S)CCCC2	0	-16%	14µM*	-1%	11%
Cc1ccc(C(=O)NC(=C(Cl)Cl)S(=O)(=O)c2ccc(C)cc2)cc1	1	-23%	?	11µM*	-8%
CCc1cc(-c2n[nH]c(=S)n2-c2cccc(C)c2)cs1	-4	3%	32µM*	-1%	.
Oc1c(-c2cc(-c3ccco3)[nH]n2)ccc2ccccc12	-2	-30%	?	?	1%
Cc1cc(OC(=O)c2ccccc2Cl)c([N+](=O)[O-])c(=O)[nH]1	-1	-37%	40µM*	0%	-5%
COc1ccc(-c2sc3ccc(N4CCOCC4)cc3c2C#CC2(O)CCCCC2)cc1	0	-4%	-15%	6%	-50%
COc1cc(OC)c(C=NNC(=S)NC23CC4CC(CC(C4)C2)C3)c(OC)c1	-6	13%	13µM*	1%	1%
CC1CCN(c2ccccc2NC(=S)NC(=O)c2cccs2)CC1	0	6%	32µM*	13%	7%
CCOC(=O)c1cnc2c(Cl)c(Cl)ccc2c1NCCN1CCOCC1	0	-22%	16%	3%	-2%
O=c1c(-c2ccccc2)nc2ccccc2n1C(c1ccccn1)c1nc2ccccc2[nH]1 (configuration not stated)	0	.	-27%	.	.
CN(CCn1cc(-c2nccn2C)nn1)S(C)(=O)=O	.	.	14%	.	.
CC(C)c1noc(-c2cn(C3CCN(C(=O)c4ccoc4)CC3)nn2)n1	.	.	-1%	.	.
NS(=O)(=O)c1ccc(CNC(=O)c2ccc(Cl)c(S(=O)(=O)NCc3ccccc3)c2)cc1	0	-6%	-5%	-1%	3%
CCc1nnc(NS(=O)(=O)c2ccc(NC(=O)c3ccccc3)cc2)s1	2	-12%	2%	0%	3%
O=C(NC1CCCCC1)c1nc(Cl)ccc1Cl	.	.	32%	.	.
CC1C(=O)N2CCCc3cc(S(=O)(=O)N(Cc4ccccc4)c4ccccc4)cc1c32 (configuration not stated)	.	.	10µM*	.	.
COc1ccc(CCNC(=S)NC(=O)c2cccc([N+](=O)[O-])c2)cc1OC	-3	-18%	35µM*	0%	0%
O=C(N1C[C@@H](CO)[C@H](c2ccncc2)C1)C1(c2ccccc2)CCCC1	.	.	9%	.	.
O=C(O)CCNC(=O)C(F)(F)C(F)(F)C(F)(F)C(F)(F)C(F)(F)C(F)(F)F	.	.	11µM*	.	.
COc1ccc(/C=C(\C#N)c2nc3ccccc3o2)cc1	.	.	-27%	.	.
C=CCn1c(=O)/c(=C/c2ccsc2)s/c1=C(\C#N)C(=O)NCCN1CCOCC1	60*	0%	-18%	0%	-9%
SMILES	IL-2 act	Integrin act MD	ALOX12 inh	Nrf2 activator	uPA surface inh
O=C(Nc1ccccc1Cl)C(Cl)C(=O)c1ccccc1 (configuration not stated)	5	3%	20µM*	3%	-2%
COc1cc(/C=C/C(=O)OCCOc2ccc(Cl)cc2)ccc1O	.	.	20µM*	.	.
Cc1nc(CN2C(=O)OC3(CCN(C(=O)Cc4ccccn4)CC3)C2(C)c2ccccc2)cs1 (configuration not stated)	.	.	-23%	.	.
Cc1ccn2cc(-c3ccccc3)cc2c1	.	.	32µM*	.	.
CCOC(=O)COc1ccc2c(=O)c(Oc3ccccc3OC)c(C)oc2c1	.	.	3%	.	.
CCOC(=O)c1ccc(N=c2ssnc2Cl)cc1	-1	-39%	2.2µM*	0%	1%
COc1cccc(N(C(=O)CCl)C(C(=O)NCCc2ccccc2)c2cccs2)c1 (configuration not stated)	-1	-55%	-35%	?	-12%
Cc1ccc(C23CC4CC(CC(C4)C2)C3)cc1N	.	.	-10%	.	.
Cn1c(=O)c2c(nc(Nc3ccc(Cl)cc3Cl)n2CC(=O)O)n(C)c1=O	.	.	17%	.	.
